Laboratory results as given in PubChem BioAssay (Tox21).
Results filed as inconclusive are left out. Active and inactive are the calls of the source. Unless noted, the call rests on the fitted dose curve; in most records, active means well fitted curve in the direction sought with a large enough effect in the repeat runs; inconclusive means weak or mixed curves; inactive means no such curve, though single readings can be large; an effect the other way counts as inactive or inconclusive.

What was measured:
[1] = qHTS assay to identify small molecule antagonists of the thyroid receptor (TR) signaling pathway - cell viability counter screen (AID 743064); further: nearly all actives have a fitted effect of over 50% in size; further: potency means the concentration at half of the fitted maximal effect
Procedure, shortened: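 Counter screen for cytotoxicity: compound plus T3 (1 nM final) on GH3.TRE-Luc cells, 23.5 h at 37 °C, then fluorescence viability readout with CellTiter-Fluor.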

[2] = test system: thyroid hormone receptor (rat, GH3 cells); assay: qHTS assay to identify small molecule agonists of the thyroid receptor (TR) signaling pathway (AID 743066; calls by dose curve)
[3] = target: Estrogen receptor (Homo sapiens) (UniProt P03372); assay: qHTS assay to identify small molecule antagonists of the estrogen receptor alpha (ER-alpha) signaling pathway (AID 743069; active means well fitted curve in the direction sought with a large enough effect in the signal ratio in the repeat runs, not every such curve was filed as active; the % refers to the signal ratio)
Procedure, shortened: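 Antagonist mode: compounds in DMSO were co-added with 17beta-estradiol to ER-alpha-bla HEK293 cells (2% charcoal-stripped serum) and left 18 h at 37C. Reporter inhibition was measured as FRET fluorescence after 2 h LiveBLAzer substrate at room temperature.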

[4] = qHTS assay to identify small molecule antagonists of the estrogen receptor alpha (ER-alpha) signaling pathway - cell viability counter screen (AID 743074; calls by dose curve;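 further: HEK293 cells carrying ER-alpha-UAS-bla reporter stimulated with 17beta-estradiol; nearly all actives have a fitted effect of over 45% in size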; further: potency means the concentration at half of the fitted maximal effect)
[5] = target: Estrogen receptor (Homo sapiens) (UniProt P03372); assay: qHTS assay to identify small molecule agonists of the estrogen receptor alpha (ER-alpha) signaling pathway (AID 743075; calls by dose curve;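 further: HEK293 GripTite cells with ER-alpha and UAS-driven beta-lactamase reporter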)
[6] = target: Estrogen receptor (Homo sapiens) (UniProt P03372); assay: qHTS assay to identify small molecule agonists of the estrogen receptor alpha (ER-alpha) signaling pathway using the BG1 cell line (AID 743079); further: nearly all actives have a fitted effect of over 20% in size
[7] = qHTS assay to identify small molecule antagonists of the estrogen receptor alpha (ER-alpha) signaling pathway using the BG1 cell line (AID 743080; calls by dose curve;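 further: BG1 cells stimulated with 17beta-estradiol alongside compound; series mostly up to about 70 µM; nearly all actives have a fitted effect of over 25% in size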)
Procedure, shortened: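 Quantitative HTS on the Tox21 10K library: BG1 cells with endogenous ER-alpha and ERE-luciferase reporter, 17beta-estradiol stimulation, 21.5 h compound exposure, luminescence endpoint with parallel fluorescence cytotoxicity counter-read.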

[8] = qHTS assay to identify small molecule antagonists of the estrogen receptor alpha (ER-alpha) signaling pathway using the BG1 cell line - cell viability counter screen (AID 743081);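 further: compound given together with 17beta-estradiol as the ER stimulus; nearly all actives have a fitted effect of over 45% in size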; further: potency means the concentration at half of the fitted maximal effect
Aromatase (Homo sapiens) = Aromatase (Homo sapiens) (UniProt P11511); assay: qHTS assay to identify aromatase inhibitors (AID 743083); further: series mostly up to about 70 µM; nearly all actives have a fitted effect of over 55% in size
[9] = qHTS assay to identify small molecule antagonists of the thyroid receptor (TR) signaling pathway (AID 743065); further: nearly all actives have a fitted effect of over 55% in size; further: potency means the concentration at half of the fitted maximal effect; on activity, negative = inhibition: series mostly up to about 70 µM
Procedure, shortened: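 Antagonism measured as loss of luciferase signal in GH3 cells stably carrying a TRE-luciferase reporter, co-treated with compound and T3 (1 nM final) for 23.5 h at 37 C. Viability was read in the same well by CellTiter-Fluor.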
On the % scale 0 is the no-effect control and ±100 the full control effect.

Sequence of Aromatase (Homo sapiens) (P11511 whole entry, looked up): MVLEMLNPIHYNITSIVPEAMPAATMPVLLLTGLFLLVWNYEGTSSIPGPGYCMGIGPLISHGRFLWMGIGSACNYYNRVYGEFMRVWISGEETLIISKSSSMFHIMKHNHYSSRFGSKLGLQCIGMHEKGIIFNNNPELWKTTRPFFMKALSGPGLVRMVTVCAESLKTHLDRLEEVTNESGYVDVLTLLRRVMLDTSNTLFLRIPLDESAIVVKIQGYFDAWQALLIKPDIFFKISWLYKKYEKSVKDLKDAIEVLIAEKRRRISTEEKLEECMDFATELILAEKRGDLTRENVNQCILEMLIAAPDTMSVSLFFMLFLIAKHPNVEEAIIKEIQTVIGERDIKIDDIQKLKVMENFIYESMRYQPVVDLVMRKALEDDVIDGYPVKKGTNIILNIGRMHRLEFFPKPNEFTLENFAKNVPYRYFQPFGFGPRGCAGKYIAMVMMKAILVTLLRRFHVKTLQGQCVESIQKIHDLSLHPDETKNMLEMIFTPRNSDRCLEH
Sequence of Estrogen receptor (Homo sapiens) (P03372 whole entry, looked up): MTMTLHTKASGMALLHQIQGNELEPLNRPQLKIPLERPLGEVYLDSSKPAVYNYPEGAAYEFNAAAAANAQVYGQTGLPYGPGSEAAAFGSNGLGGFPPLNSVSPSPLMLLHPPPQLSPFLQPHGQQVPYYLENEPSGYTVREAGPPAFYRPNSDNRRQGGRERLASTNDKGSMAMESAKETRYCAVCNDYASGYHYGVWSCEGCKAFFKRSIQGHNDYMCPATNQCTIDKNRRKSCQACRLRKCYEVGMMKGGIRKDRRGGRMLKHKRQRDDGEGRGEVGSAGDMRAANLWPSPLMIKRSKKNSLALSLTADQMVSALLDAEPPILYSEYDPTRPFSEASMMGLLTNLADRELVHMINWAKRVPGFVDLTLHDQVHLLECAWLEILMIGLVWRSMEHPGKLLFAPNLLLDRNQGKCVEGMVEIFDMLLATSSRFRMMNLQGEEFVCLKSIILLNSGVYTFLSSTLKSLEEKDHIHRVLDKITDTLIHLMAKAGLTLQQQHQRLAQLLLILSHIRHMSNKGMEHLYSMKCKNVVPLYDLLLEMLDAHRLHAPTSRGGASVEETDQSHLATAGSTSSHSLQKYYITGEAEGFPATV

Nc1cccc(S(=O)(=O)c2cccc(N)c2)c1
inactive: Potency [1] | Potency [2] | Potency [3] | Potency [4] | Potency [5] | Potency [6] | Potency [7] | Potency [8] | Potency (Aromatase (Homo sapiens))

CCCCC(CC)CN1C(=O)C2C3C=CC(C3)C2C1=O (stereo unspecified)
active: Potency [1] 54.5 µM
inactive: Potency [2] | Potency [4] | Potency [5] | Potency [6] | Potency [8]

CC1(c2ccccc2)OC(C(=O)O)=CC1=O (stereo unspecified)
inactive: Potency [1] | Potency [2] | Potency [4] | Potency [8] | Potency (Aromatase (Homo sapiens))

CCOC(=O)C(F)(F)F
inactive: Potency [1] | Potency [2] | Potency [4] | Potency [8] | Potency (Aromatase (Homo sapiens))

CN(C)CCCN1c2ccccc2Sc2ccccc21
active: Potency [1] 2.85 µM
inactive: Potency [2] | Potency [4] | Potency [8] | Potency (Aromatase (Homo sapiens))

CCO[Si](CCCCl)(OCC)OCC
inactive: Potency [1] | Potency [2] | Potency [3] | Potency [5] | Potency [6] | Potency [7] | Potency [8] | Potency (Aromatase (Homo sapiens))

CO[C@@H]1[C@H](OC(=O)/C=C/C=C/C=C/C=C/C(=O)O)CC[C@]2(CO2)[C@H]1[C@@]1(C)O[C@@H]1CC=C(C)C
inactive: Potency [1] | Potency [2] | Potency [4] | Potency [5] | Potency [6] | Potency [7] | Potency [8] | Potency (Aromatase (Homo sapiens))

Cc1ccc(N=Nc2c(O)c(C(=O)O)cc3ccccc23)c(S(=O)(=O)O)c1
inactive: Potency [2] | Potency [4] | Potency (Aromatase (Homo sapiens))
active: Potency [1] 26.5 µM | Potency [8] 16.7 µM

Clc1ccc2c(c1)CCc1cccnc1C2=C1CCNCC1
inactive: Potency [3] | Potency [5] | Potency [8]
active: Potency [1] 10.6 µM | Potency [9] 9.44 µM

CCCCCCCCCCCCN1CCCCCC1=O
active: Potency [4] 43.6 µM
inactive: Potency [1] | Potency [2] | Potency [8]

COc1ccnc(CS(=O)c2nc3ccc(OC(F)F)cc3[nH]2)c1OC (stereo unspecified)
inactive: Potency [1] | Potency [2] | Potency [4] | Potency [5] | Potency [7] | Potency [8] | Potency (Aromatase (Homo sapiens))

C=CC(=O)OCCOc1ccccc1
inactive: Potency [1] | Potency [2] | Potency [4] | Potency [8] | Potency (Aromatase (Homo sapiens))

CCCCC(=O)OCC(=O)[C@H]1[C@H](C)C[C@H]2[C@@H]3C[C@H](F)C4=CC(=O)C=C[C@]4(C)[C@@]3(F)[C@@H](O)C[C@@]21C
inactive: Potency [1] | Potency [2] | Potency [5] | Potency [6] | Potency [8] | Potency (Aromatase (Homo sapiens))

O=C(O)CC(=O)C(=O)O
inactive: Potency [1] | Potency [4] | Potency [8] | Potency (Aromatase (Homo sapiens))

O=CC1CC=CCC1 (stereo unspecified)
inactive: Potency [9] | Potency [2] | Potency [3] | Potency [4] | Potency [5] | Potency [6] | Potency [7] | Potency [8] | Potency (Aromatase (Homo sapiens))

COc1cc2nc(N(C)CCCNC(=O)C3CCCO3)nc(N)c2cc1OC (stereo unspecified)
inactive: Potency [9] | Potency [2] | Potency [3] | Potency [4] | Potency [5] | Potency [6] | Potency [7] | Potency [8] | Potency (Aromatase (Homo sapiens))

O=C1C(O)=C(O)C(=O)C(O)=C1O
inactive: Potency [9] | Potency [2] | Potency [3] | Potency [4] | Potency [5] | Potency [6] | Potency [7] | Potency [8] | Potency (Aromatase (Homo sapiens))

C/C=C/C(=O)CC
inactive: Potency [9] | activation [2] 0.0391% [at 18 µM] | activity, negative = inhibition [3] 9.39% [at 15 µM] | activity, negative = cytotoxicity [4] -6.1% [at 15 µM] | activation [5] -0.96% [at 14.9 µM] | Potency [6] | Potency [7] | Potency [8] | Potency (Aromatase (Homo sapiens))

CCOc1ccc(N)c([N+](=O)[O-])c1
inactive: Potency [9] | Potency [2] | Potency [3] | Potency [4] | Potency [5] | Potency [6] | Potency [8] | Potency (Aromatase (Homo sapiens))
